Experimental data reported in PubChem BioAssay.
Active and inactive are the calls of the source.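 How the source made its calls, unless noted: active means inhibition above 20% together with a positive visual image hit; inconclusive means visual image hit but inhibition not above 20%; inactive means no visual image hit.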

Legend:
[1] = inhibitors of TNFa-induced NFkB p65 translocation, primary screen, imaging, HUVEC, MLSMR starter and 10KST1 sets (AID 438); settings: HUVEC TNFa-induced p65 nuclear translocation; cell count: measured here: nuclei count (cytotoxicity indicator), at 2.08 µM; inhibition: at 2 µM, stronger effect = higher value, 0% TNFa-plus-vehicle, 100% no-TNFa wells;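 further: compound added about 3h40 before a 20 min TNFalpha stimulation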;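 on inhibition: signal is the nuclear over cytoplasmic p65 intensity ratio per well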
[2] = reduction of polyQ htt aggregates in cells – imaging, exon1htt(103Q)mCFP cells, high-content imaging, primary screen (AID 483;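 active means visual image review flags a hit and inhibition of aggregation exceeds 20%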;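 further: compound exposure lasted 3 days before fixation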;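 on nuclei count: percent of the per-plate median nuclei count of sample wells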); settings: exon1htt(103Q)mCFP cell line, aggregate imaging, at 2 µM; inhibition of aggregation: stronger effect = higher value; nuclei count: measured here: cell count, toxicity
[3] = endothelial E-selectin expression blockers – imaging, HUVEC, immunofluorescence, MLSMR starter and 10KST1 sets, primary screen (AID 487;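 active means visually confirmed hit in the image check and inhibition above 20%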;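 on inhibition: signal is fraction of cell area covered by stained E-selectin grains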;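 on nuclei count: 100% = median nuclei count of all wells on the same plate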); settings: HUVEC TNFalpha-induced E-selectin immunofluorescence imaging, at 2 µM; inhibition: stronger effect = higher value; nuclei count: measured here: cell number, toxicity
[4] = molecular target: Voltage-gated potassium channel subunit beta-2 (Rattus norvegicus) (UniProt P62483); assay: inhibitors of rat Kvbeta2 reductase activity – biochemical, NADPH fluorescence, primary screen (AID 622;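 active means fluorescence slope higher than the sample average by over 3 SD, cut at about -0.22 in these data, passing the limit was not always enough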;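 further: slope of raw intensity against log time taken from 70 to 1610 s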); settings: recombinant KvBeta, 4-cyanobenzaldehyde reduction, at 10 µM, stronger effect = higher value
[5] = molecular target: Voltage-gated potassium channel subunit beta-2 (Rattus norvegicus) (UniProt P62483); assay: enhancers of rat Kvbeta2 NADPH turnover – biochemical, NADPH fluorescence, primary screen (AID 623;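 active means NADPH fluorescence slope more negative than the mean of all samples by about 3 SD, 99.7% confidence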;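 further: fluorescence intensity change per second fitted from 20 to 320 s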); settings: Recombinant KvBeta, NADPH fluorescence decrease slope, 10 min; at 10 µM; stronger effect = lower value
[6] = molecular target: Alpha-2C adrenergic receptor (Homo sapiens) (UniProt P18825); assay: compounds altering alpha2C-coupled GIRK flux – cell-based, HEK293 alpha2C/GIRK1/2, thallium flux, primary screen (AID 624;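 active means fluorescence slope after compound addition differing from the mean of all screened samples at 99.7% confidence, in either direction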;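 further: slope of fluorescence ratio to pre-addition baseline per second over 15 to 24 s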); settings: thallium flux BTC fluorescence, at 10 µM, actives lie on both sides
[7] = blockers of RIG-like receptor reporter activation – cell-based, Sendai virus stimulus, luciferase, 10K MLSCN set, TLR/RLR signaling modifier project, primary screen (AID 602276;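 active means inhibition at or above 50% at 10 µM; inactive means inhibition below 50%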;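 further: firefly luciferase from ISG56 promoter only with Renilla not read in this screen; 0% = Sendai virus plus DMSO and 100% = medium plus DMSO without virus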); settings: HEK293 RL24 IRF3 luciferase reporter, at 10 µM, stronger effect = higher value
[8] = TLR3 IRF3 reporter activation blockers – cell-based, poly I:C stimulus, luciferase, 10K MLSCN set, primary screen (AID 602277;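 active means inhibition of the reporter signal at or above 50%; inactive means inhibition below 50%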); settings: HEK293-TLR3 RL24 IRF3 luciferase reporter, at 10 µM, stronger effect = higher value

Voltage-gated potassium channel subunit beta-2 (Rattus norvegicus), sequence (P62483 whole entry, looked up): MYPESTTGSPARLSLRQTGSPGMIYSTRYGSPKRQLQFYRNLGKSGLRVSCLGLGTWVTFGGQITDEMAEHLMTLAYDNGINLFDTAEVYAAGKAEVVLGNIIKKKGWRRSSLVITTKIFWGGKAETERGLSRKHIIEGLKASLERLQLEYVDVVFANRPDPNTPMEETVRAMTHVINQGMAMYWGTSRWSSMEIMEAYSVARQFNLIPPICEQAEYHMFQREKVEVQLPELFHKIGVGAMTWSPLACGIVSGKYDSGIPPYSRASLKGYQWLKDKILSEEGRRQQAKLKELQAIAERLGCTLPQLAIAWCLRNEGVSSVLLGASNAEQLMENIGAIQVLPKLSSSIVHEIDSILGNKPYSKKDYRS
Alpha-2C adrenergic receptor (Homo sapiens), sequence (P18825 whole entry, looked up): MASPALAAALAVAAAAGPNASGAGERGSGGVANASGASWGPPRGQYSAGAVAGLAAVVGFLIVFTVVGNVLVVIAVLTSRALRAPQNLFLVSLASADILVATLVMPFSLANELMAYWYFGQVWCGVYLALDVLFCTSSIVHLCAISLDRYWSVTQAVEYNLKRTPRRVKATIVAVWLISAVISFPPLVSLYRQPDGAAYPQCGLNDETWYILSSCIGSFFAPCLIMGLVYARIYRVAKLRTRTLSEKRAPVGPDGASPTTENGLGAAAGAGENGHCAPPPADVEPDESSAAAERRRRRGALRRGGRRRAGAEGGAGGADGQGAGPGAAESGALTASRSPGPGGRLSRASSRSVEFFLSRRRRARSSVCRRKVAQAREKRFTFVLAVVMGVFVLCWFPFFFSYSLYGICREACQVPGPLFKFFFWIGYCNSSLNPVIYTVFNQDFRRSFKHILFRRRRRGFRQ

Row | SMILES | cell count [1] | inhibition [1] | inhibition of aggregation [2] | nuclei count [2] [%] | inhibition [3] | nuclei count [3] [%] | fluorescence slope [4] | NADPH fluorescence slope [5] | slope [6] | inhibition [7] | inhibition [8]
1 | COc1ccccc1C(=O)n1nc(-c2ccc(Cl)cc2)nc1N | 330 | -1.2% (inactive) | -3.1% (inactive) | 104 | -17.2% (inactive) | 113 | -0.426 (inactive) | 1.8e-05 (inactive) | 0.00385 (inactive) | 2.38% (inactive) | 9.48% (inactive)
2 | COc1ccc(CNc2nc3nc(C)c(Cl)c(C)n3n2)cc1OC | 684 | -23.3% (inactive) | -2.8% (inactive) | 110 | -4.1% (inactive) | 105 | -0.331 (inactive) | -6e-05 (inactive) | 0.00515 (inactive) | 3.08% (inactive) | -10.6% (inactive)
3 | CC(=O)C1=C(C)NC(=O)NC1c1cccc(O)c1 (centres undefined) | 454 | 7.3% (inactive) | 0% (inactive) | 111 | -36.2% (inactive) | 110 | -0.399 (inactive) | -5e-05 (inactive) | 0.00509 (inactive) | 14.2% (inactive) | 16% (inactive)
4 | O=C(Cn1cnc2c(nnn2-c2ccc(F)cc2)c1=O)N1CCCc2ccccc21 | 654 | 0.4% (inactive) | -21.9% (inactive) | 130 | 1.5% (inactive) | 102 | -0.523 (inactive) | -1.6e-06 (inactive) | 0.00588 (inactive) | 14% (inactive) | 12.1% (inactive)
5 | Cc1cc(NS(=O)(=O)c2ccc(NC(=O)Nc3ccc4c(c3)OCO4)cc2)no1 | 599 | -10.7% (inactive) | -12.8% (inactive) | 108 | -96.1% (inactive) | 112 | -0.393 (inactive) | -5.2e-05 (inactive) | 0.00596 (inactive) | -9.3% (inactive) | -20.7% (inactive)
6 | C=CCn1c(=O)c2ccccc2n2c(SCC(=O)Nc3cc(C)on3)nnc12 | 469 | -22.4% (inactive) | -23.3% (inactive) | 113 | -50.6% (inactive) | 153 | -0.605 (inactive) | -4.3e-05 (inactive) | 0.00622 (inactive) | 3.33% (inactive) | 5.94% (inactive)
7 | O=C1CCCC2=C1C(c1cccc(Br)c1)n1nc(-c3ccco3)nc1N2 (centres undefined) | 568 | -1.5% (inactive) | -10.2% (inactive) | 100 | 11.1% (inactive) | 109 | -0.523 (inactive) | -2.2e-05 (inactive) | 0.00646 (inactive) | 9.76% (inactive) | 24.2% (inactive)
8 | COc1cccc(-c2nc3n(n2)C(c2ccccc2Cl)C(C(N)=O)=C(C)N3)c1 (centres undefined) | 595 | -0.8% (inactive) | -7.2% (inactive) | 114 | -26.6% (inactive) | 103 | -0.393 (inactive) | 1.7e-05 (inactive) | 0.00613 (inactive) | 12.1% (inactive) | 38.1% (inactive)
9 | O=C(CCCn1c(=O)c2sccc2n(Cc2cc(=O)n3ccccc3n2)c1=O)NCc1ccco1 | 729 | -2.9% (inactive) | -3.9% (inactive) | 106 | -67.8% (inactive) | 116 | -0.575 (inactive) | 3.3e-07 (inactive) | 0.0069 (inactive) | -12.7% (inactive) | -8.56% (inactive)
10 | c1ccc(-n2c(Sc3cnccn3)nnc2-c2cccs2)cc1 | 362 | -24.6% (inactive) | 2.4% (inactive) | 100 | -37.1% (inactive) | 149 | -0.612 (inactive) | -1.5e-05 (inactive) | 0.00525 (inactive) | -2.69% (inactive) | 12.5% (inactive)
11 | c1ccc(-c2oc3ncnc(NCCN4CCOCC4)c3c2-c2ccccc2)cc1 | 365 | -11.4% (inactive) | -1.8% (inactive) | 102 | -121% (inactive) | 106 | -0.512 (inactive) | -8.4e-05 (inactive) | 0.00536 (inactive) | 13.9% (inactive) | 16% (inactive)
12 | CCOc1ccc(NC(=O)CN2C(=O)C3CCCN3C2=O)cc1 (centres undefined) | 551 | -13.7% (inactive) | -2.3% (inactive) | 102 | -48.6% (inactive) | 110 | -0.572 (inactive) | 1.4e-05 (inactive) | 0.00647 (inactive) | 3.2% (inactive) | 8.26% (inactive)
13 | CC(C)OC(=O)CSc1nc2cccnc2n1C1CCCCC1 | 267 | -9.7% (inactive) | -18.5% (inactive) | 78.8 | -25.1% (inactive) | 106 | -0.592 (inactive) | -5.3e-05 (inactive) | 0.00357 (inactive) | 11.2% (inactive) | 17.9% (inactive)
14 | O=C(CCCc1cccs1)Nc1nc2c(s1)CCCC2 | 613 | 9.3% (inactive) | -20.4% (inactive) | 102 | -164% (inactive) | 150 | -0.461 (inactive) | -2.9e-05 (inactive) | 0.00629 (inactive) | -29.3% (inactive) | -48.8% (inactive)
